The list is not random: actives were taken first. Their share in the collection is about 3.1%.
SKKanGAS inh: SKKanGAS growth inhibition. S. pyogenes SKKanGAS, kanamycin growth, BacTiter-Glo, 6 h. AID 1662. inhibition, % at 7.5 µM. 300,000 compounds, 1.3% hits;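 active means mean replicate score, as percent of positive control median, at least 50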;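 further: strain carries kanamycin resistance gene driven by streptokinase promoter and grows in 40 µg/ml kanamycin; loss of luminescence reflects streptokinase promoter inhibition or plain growth inhibition; 0% = median of DMSO wells and 100% = positive control at its reference dose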
PP5 inh: PP5 (human) phosphatase inhibition. 320,000 compounds, 0.18% hits. purified PP5c, OMFP substrate fluorescence. AID 1987. inhibition, % at 6.7 µM. P53041;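 active means inhibition above the campaign's mean inhibition across all tested compounds plus 3 SD, cut at about 9.5% in these data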;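 further: 0% = DMSO only and 100% = 100 µM cantharidin control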
Target sequence (P53041 whole entry, looked up): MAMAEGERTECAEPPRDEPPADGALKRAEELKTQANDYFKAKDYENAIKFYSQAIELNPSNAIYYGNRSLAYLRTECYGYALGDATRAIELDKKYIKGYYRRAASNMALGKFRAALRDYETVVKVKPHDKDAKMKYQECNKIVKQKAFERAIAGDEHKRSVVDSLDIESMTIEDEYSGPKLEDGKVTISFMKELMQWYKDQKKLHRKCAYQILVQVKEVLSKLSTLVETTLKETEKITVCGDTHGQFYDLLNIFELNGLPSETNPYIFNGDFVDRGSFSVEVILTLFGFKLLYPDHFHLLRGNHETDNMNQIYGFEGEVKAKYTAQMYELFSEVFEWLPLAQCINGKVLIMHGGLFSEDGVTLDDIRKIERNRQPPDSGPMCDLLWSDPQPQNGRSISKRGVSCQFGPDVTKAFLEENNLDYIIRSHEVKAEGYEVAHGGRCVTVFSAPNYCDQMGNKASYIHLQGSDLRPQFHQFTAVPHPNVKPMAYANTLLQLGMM
Beta cell apopt: beta cell apoptosis inhibition; INS-1E cytokine-induced death, ATP luminescence, 48 h; percent of positive-control rescue, neutral wells zero; protection from apoptosis, % (test concentration not listed); 300,000 compounds, 0.8% hits;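 active means Every replicate reaches about 75%, or at least half do and their mean reaches it too, limit read from the data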;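 further: 0% = cytokine-treated negative control wells and 100% = positive control rescue; higher means more ATP so stronger rescue from cytokine killing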
CSC inhib: cancer stem cell inhibition; cancer stem cell-like cells viability, luminescence; inhibition, % at 7.5 µM; 300,000 compounds, 1.1% hits; in the data active means inhibition above about 75%; tested in HMLE shEcad cells
PP1 inh: blocks human PP1-alpha phosphatase, a PP5 counter-screen. AID 2235. inhibition, % at 6.7 µM. P62136. purified PP1alpha, OMFP fluorescence. 320,000 compounds, 0.9% hits;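 active means inhibition above the mean inhibition of all tested compounds plus 3 SD, computed separately for each screening campaign, cut at about 15% in these data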
PP5 conf: confirmation of human PP5 phosphatase inhibitors; shares compounds with PP5 inh; Purified PP5, fluorogenic phosphatase substrate, fluorescence; inhibition, % at 6.7 µM; 460 compounds, 22% hits; AID 2331; in the data active means inhibition above about 9.5%
PP1 inh counter: counter-screen for PP5 inhibitors: human PP1 phosphatase inhibition; shares compounds with PP5 inh; PP1 enzyme, fluorescent phosphatase substrate; inhibition, % at 6.7 µM; 460 compounds, 4% hits; AID 2355; in the data active means inhibition above about 16%
Numbers without * were called inactive; · = no result shown.

SMILES	SKKanGAS inh	PP5 inh	Beta cell apopt	CSC inhib	PP1 inh	PP5 conf	PP1 inh counter
CCOc1ccc(NC(=O)COc2ccc(-n3cnnn3)cc2)cc1	·	2.8	-2.7	·	-4.7	·	·
COc1ccc2[nH]c(=O)c(CN(Cc3nnnn3Cc3ccco3)C3CCCCC3)cc2c1	-11.2	1.1	-1.0	4.8	4.0	·	·
Cc1ccccc1S(=O)(=O)N(CC(O)CN1C(=O)NC(C)(C)C1=O)c1ccccc1 (stereo not given)	-1.1	10.2*	-2.7	-13.2	3.2	-4.6	-3.4
CC1=C(C(=O)Nc2cc(-c3cccc(F)c3)[nH]n2)C2(CCCCC2)OC1=O	15.7	10.2*	1.6	10.7	4.1	14.6*	4.8
O=c1[nH]c(Nc2ccccc2)cc2cc(Br)ccc12	12.1	13.8*	-4.5	18.9	-0.5	34.4*	7.9
O=C(N/N=C/c1ccc[nH]1)c1ccc(O)cc1	-1.9	1.1	-0.3	-11.0	-2.2	·	·
CC(C)C[C@H](NC(=O)c1[nH]cnc1C(=O)N[C@@H](C)c1ccccc1)C(=O)OC(C)(C)C	38.8	9.9*	-4.1	-13.4	9.3	9.7*	8.8
CCCCn1c(N)c(N(CCC(C)C)C(=O)C2CCCC2)c(=O)[nH]c1=O	·	2.6	-13.7	-19.8	-1.4	·	·
COc1ccc(NC(=O)c2ccc3[nH]c(C)c(C)c3c2)cc1	3.1	·	3.3	10.2	·	·	·
O=C(O)C1C2C=CC(O2)C1C(=O)Nc1cccc(C(F)(F)F)c1 (stereo not given)	0.2	32.8*	22.8	-1.4	8.9	-2.8	6.0
O=C(NCC(=O)N1CCN(S(=O)(=O)/C=C/c2ccccc2)CC1)c1ccccc1F	4.0	0.0	-0.3	-12.7	2.5	·	·
Cc1ccc(S(=O)(=O)N2CCCCC2C(=O)Nc2ccc(N(C)C)cc2)cc1 (stereo not given)	·	·	-5.3	-9.6	·	·	·
COc1ccc(/C=C/C(=O)c2ccccc2O)cc1	7.6	1.3	0.8	10.3	1.5	·	·
COc1cccc2sc(N(CCCN(C)C)C(=O)c3ccc(S(=O)(=O)N4CCc5ccccc5C4)cc3)nc12	15.2	0.2	0.6	-1.0	5.0	·	·
CCc1nonc1NC(=O)c1oc2ccc(F)cc2c1C	-2.6	-0.4	·	·	-3.0	·	·
O=C(N/N=C/c1ccccc1OC(F)F)NC1CCCCC1	-4.6	10.9*	1.9	7.0	5.1	-1.9	-2.1
COc1ccc(C2=NCN(c3ccc(C)cc3)C(=S)N2)cc1	-7.5	10.8*	1.6	-8.0	-1.5	-2.0	-2.0
COc1ccccc1N1CCN(C(=O)C(=O)c2cn(CC(=O)N3CCOCC3)c3ccccc23)CC1	20.3	1.3	-5.0	-2.3	-1.2	·	·
CCCn1c(=O)c(C(=O)Nc2cccc(C)n2)c(O)c2ccccc21	-7.8	1.0	·	3.4	2.0	·	·
CN(CC(=O)Nc1cccc(F)c1)C(=O)c1cn(-c2ccccc2)nc1-c1cccs1	18.2	2.6	2.9	11.0	1.9	·	·
COC(=O)c1ccccc1C(=O)N1CCCC(CCC(=O)NCc2ccc(F)c(F)c2)C1 (stereo not given)	-0.8	-0.5	-3.8	-8.7	-2.5	·	·
O=C(COc1cccc2ccccc12)Nc1nc2ccccc2[nH]1	·	10.5*	3.8	19.0	-0.4	4.8	3.0
O=C(Nc1ccc(Cl)cc1)N1CCCN(c2ccc(C(F)(F)F)cc2[N+](=O)[O-])CC1	15.9	12.1*	-3.0	82.8*	0.5	4.9	2.9
C#CCOCCOCCOCCNc1nc(N2CCN(C(=O)CCCCCCCCCCNC(=O)[C@@H](CCSC)n3cc(CCO)nn3)CC2)nc(N2CCN(C(=O)CCCCCCCCCCNC(=O)[C@@H]([C@H](C)O)n3cc(C)nn3)CC2)n1	·	1.3	-1.8	-7.2	6.0	·	·
CC(C)(C)OC(=O)NCCCC[C@H](NC(=O)c1nc[nH]c1C(=O)N[C@@H](CCCCNC(=O)OC(C)(C)C)C(=O)OC(C)(C)C)C(=O)OC(C)(C)C	17.1	15.6*	24.8	6.6	11.1	10.8*	12.3
SMILES	SKKanGAS inh	PP5 inh	Beta cell apopt	CSC inhib	PP1 inh	PP5 conf	PP1 inh counter
COc1ccc(Cc2nc3ccc(C(=O)NCc4cc(C)no4)cc3o2)cc1	-3.4	0.4	-0.1	-10.1	2.2	·	·
CCOc1ccc(S(=O)(=O)NC(C)(C)C)cc1-c1nc2c(C(C)(C)C)nn(C)c2c(=O)[nH]1	15.2	10.2*	·	·	7.4	3.2	4.2
O=C1NC(=O)C2(COC(c3cccnc3)OC2)S1 (stereo not given)	2.8	2.4	3.8	-13.2	-6.9	·	·
CCN(CC)CCn1c2c(c(SCC(=O)Nc3cc(OC)cc(OC)c3)nc1=O)CCC2	0.4	-0.1	-6.6	-3.5	-3.1	·	·
CCC(CC)C(=O)Nc1cccc(C(=O)Nc2ccc(S(=O)(=O)Nc3ccc(C)cc3)cc2)c1	30.5	10.4*	43.9	47.1	7.6	4.3	1.8
CC(C)c1ccc(NC(=S)N2CCCC(c3ccc(F)cc3)=N2)cc1	-1.0	4.6	-0.1	20.1	0.3	·	·
O=C(Nc1cccc(S(=O)(=O)N2CCCCC2)c1)c1ccccc1NS(=O)(=O)c1ccc(F)cc1	-12.1	8.7	52.5	49.7	10.0	·	·
O=C(O)c1nnn(-c2cc(C(F)(F)F)cc(C(F)(F)F)c2)c1-c1ccccc1	-5.1	19.9*	-1.5	-13.4	4.5	-2.3	-2.1
CC1(OC(=O)C2CCCC2)C(=O)C=C2C=C(c3ccsc3)N(CCCCO)C=C2C1=O (stereo not given)	4.4	10.0*	-0.3	-3.3	0.2	43.8*	17.9*
COc1ccc(NC(=O)CN(C)C(=O)CCCc2nc3ccccc3s2)cc1	29.0	0.4	-9.9	-8.2	1.8	·	·
CC(C)(C)OC(=O)[C@H](Cc1ccccc1)NC(=O)c1nc[nH]c1C(=O)NC1CCN(C(=O)OC(C)(C)C)CC1	18.5	10.1*	1.4	0.8	9.1	10.1*	9.6
CC1(C)CCCC(C)(C)N1CC(O)COCCOc1ccc(Br)cc1 (stereo not given)	-6.7	0.7	·	·	-0.1	·	·
O=C(NC1(O)C(=O)c2ccccc2C1=O)c1ccccc1	1.2	14.8*	3.8	-0.6	0.9	38.7*	12.7
Cc1ccc(Cl)cc1NC1=C/C(=N\S(=O)(=O)c2cccs2)c2ccccc2C1=O	95.0*	10.6*	110.9*	101.4*	2.4	42.3*	11.3
O=C(Nc1nc2cc3c(cc2s1)OCCO3)c1cccc(N2C(=O)CCC2=O)c1	21.3	3.1	-2.9	-7.6	4.3	·	·
CC(C)c1ccc(C(O)P(=O)(OCc2ccccc2)c2ccc(N(C)C)cc2)cc1 (stereo not given)	0.2	9.7*	-8.0	9.1	2.5	5.0	6.1
CC(C)(C)NC(=O)c1ccc(NC(=O)c2ccccc2-c2ccccc2C(=O)O)cc1	0.6	10.4*	0.6	-14.4	5.5	-8.1	-6.7
CC(C)CCn1c(N)c(S(=O)(=O)c2cccs2)c2nc3ccccc3nc21	26.1	10.2*	17.7	·	3.2	6.9	3.6
CCOc1ccccc1NC(=O)C1C2C=CC(O2)C1C(=O)O (stereo not given)	0.2	29.8*	-9.5	-5.2	2.7	1.7	10.6
Cc1cccc(NC(=O)c2nc[nH]c2C(=O)N[C@@H](CCCCNC(=O)OC(C)(C)C)C(=O)OC(C)(C)C)c1	90.8*	11.4*	13.2	·	3.3	5.2	5.8
CC(C)(C)OC(=O)NCCCCCNC(=O)c1[nH]cnc1C(=O)N[C@@H](CCCCNC(=O)OC(C)(C)C)C(=O)OC(C)(C)C	12.8	13.1*	17.1	12.3	6.2	5.4	5.8
CCC(CC)C(=O)Nc1cccc(C(=O)Nc2ccc(OC)cc2[N+](=O)[O-])c1	-1.2	10.3*	0.7	14.6	-3.7	-4.2	-4.1

Assay outcomes as filed in PubChem.
